The text below walks through data of PubChem BioAssay (NCATS).

In assay [1] the target is Alpha-galactosidase (Coffea arabica) (UniProt Q42656). In words: Counterscreen for Glucocerebrosidase Inhibitors: qHTS Assay for Coffee Bean alpha-Galactosidase at pH 4.5 (AID 957; active means well fitted curve in the direction sought with a large enough effect; an effect the other way counts as inactive or inconclusive;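 further: plate controls were enzyme alone for no effect and no enzyme for full effect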). Summed up: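 Green coffee bean enzyme (2 nM final) was incubated with compounds (0.7 nM to 77 uM) and 4-methylumbelliferyl alpha-D-galactopyranoside (80 uM final) in 50 mM citric acid, 0.005% Tween-20, pH 4.5, 20 min at room temperature; AC50 from Hill fits.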
Alpha-galactosidase (Coffea arabica), sequence (Q42656 whole entry, looked up): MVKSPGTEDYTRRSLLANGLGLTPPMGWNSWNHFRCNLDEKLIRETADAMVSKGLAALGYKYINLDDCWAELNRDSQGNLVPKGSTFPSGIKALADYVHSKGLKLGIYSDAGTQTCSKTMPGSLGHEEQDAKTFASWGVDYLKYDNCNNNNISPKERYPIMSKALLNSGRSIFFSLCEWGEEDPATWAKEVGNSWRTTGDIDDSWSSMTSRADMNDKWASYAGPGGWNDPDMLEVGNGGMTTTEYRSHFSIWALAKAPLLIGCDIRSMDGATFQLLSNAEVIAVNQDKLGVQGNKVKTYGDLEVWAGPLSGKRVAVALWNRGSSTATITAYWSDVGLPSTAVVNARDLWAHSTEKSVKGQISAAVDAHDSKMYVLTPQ

The target is the same in assay [2]. Description: Counterscreen for Glucocerebrosidase Inhibitors: qHTS Assay for Coffee Bean alpha-Galactosidase at pH 5.9 (AID 998; active means well fitted curve in the direction sought with a large enough effect; an effect the other way counts as inactive or inconclusive;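 further: plate controls were uninhibited enzyme for no effect and no-enzyme basal signal for full effect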). Put shortly:
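Green coffee bean enzyme (2 nM) with 4-methylumbelliferyl alpha-D-galactopyranoside (80 uM) in 50 mM citric acid, 0.005% Tween-20, pH 5.9, 20 min at room temperature; compounds 0.7 nM–77 uM. Stopped at pH 10, fluorescence Ex365/Em440; Hill-fit AC50.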

Assay [3] is described as follows: Validation screen for inhibitors of Lassa infection (AID 463096). Further: on the % scale 0 is the no-effect control and ±100 the full control effect.
A short description of assay [4]: Inducers of the Endoplasmic Reticulum Stress Response (ERSR) in human glioma: Validation (AID 504836; active means well fitted curve in the direction sought with a large enough effect; an effect the other way counts as inactive or inconclusive; further: 0% is about no effect). Summed up: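 Stably transfected U87-MG glioma cells carrying a GRP78-based luciferase sensor; 16 h compound incubation. Luminescence end-point read 10 min after Bright-Glo addition at room temperature.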
Assay [5] in a line: qHTS for Inhibitors of the Functional Ribonucleoprotein Complex (vRNP) of Lassa (LASV) Arenavirus: LASV Primary Screen - GLuc reporter signal (AID 1347082; calls by dose curve; tested in HEK293 reporter line; further: nearly all actives have a fitted effect of over 60% in size; further: potency means the concentration at half of the fitted maximal effect; on activity change, negative = inhibition: on the % scale 0 is the no-effect control and ±100 the full control effect). A general note: Quantitative high-throughput screening tests each substance at several concentrations.
The nature of assay [6]: qHTS for Inhibitors of the Functional Ribonucleoprotein Complex (vRNP) of Lassa (LASV) Arenavirus: Viability assay - alamar blue signal for LASV Primary Screen (AID 1347083; calls by dose curve; tested in HEK293 reporter line; further: nearly all actives have a fitted effect of over 80% in size; further: potency means the concentration at half of the fitted maximal effect).
Assay [7] can be described thus: qHTS for Inhibitors of the Functional Ribonucleoprotein Complex (vRNP) of Lymphocytic Choriomeningitis Arenaviruses (LCMV): Viability assay - alamar blue signal for LCMV Primary Screen (AID 1347085; calls by dose curve; tested in HEK293 reporter line; further: nearly all actives have a fitted effect of over 80% in size; further: potency means the concentration at half of the fitted maximal effect).
The nature of assay [8]: qHTS profiling of the MIPE4 collection as inhibitors of Plasmodium falciparum (DD2) proliferation (Rep 2) (AID 743346; call rule not given here). As to conditions: P. falciparum Dd2 in erythrocytes, SYBR Green DNA, 72 h; at 28.5 µM (top of the series) unless noted. Summed up: (§1)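 Erythrocytes infected with P. falciparum (0.3% parasitemia, 2.5% hematocrit) incubated with compounds 72 h at 37 C, 5% CO2. Lysis with saponin/Triton buffer containing SYBR Green I, overnight at room temperature in the dark; DNA fluorescence (485/535 nm) normalised to 0.29 uM artemisinin and DMSO.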

The nature of assay [9]: qHTS profiling of the MIPE4 collection as inhibitors of Plasmodium falciparum (HB3) proliferation (AID 743347; call rule not given here;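 further: plate controls were DMSO vehicle wells for no effect and artemisinin wells for full effect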). The settings on record: P. falciparum HB3 in erythrocytes, SYBR Green DNA, 72 h; at 28.5 µM (top of the series) unless noted. Put shortly:
as §1

The target of assay [10] is Nucleoprotein (Lymphocytic choriomeningitis virus (strain Armstrong)) (UniProt P09992). In words: qHTS for Inhibitors of the Functional Ribonucleoprotein Complex (vRNP) of Lymphocytic Choriomeningitis Arenaviruses (LCMV): LCMV Primary Screen - GLuc reporter signal (AID 1347086). Further: on the % scale 0 is the no-effect control and ±100 the full control effect; nearly all actives have a fitted effect of over 70% in size.
Nucleoprotein (Lymphocytic choriomeningitis virus (strain Armstrong)), sequence (P09992 whole entry, looked up): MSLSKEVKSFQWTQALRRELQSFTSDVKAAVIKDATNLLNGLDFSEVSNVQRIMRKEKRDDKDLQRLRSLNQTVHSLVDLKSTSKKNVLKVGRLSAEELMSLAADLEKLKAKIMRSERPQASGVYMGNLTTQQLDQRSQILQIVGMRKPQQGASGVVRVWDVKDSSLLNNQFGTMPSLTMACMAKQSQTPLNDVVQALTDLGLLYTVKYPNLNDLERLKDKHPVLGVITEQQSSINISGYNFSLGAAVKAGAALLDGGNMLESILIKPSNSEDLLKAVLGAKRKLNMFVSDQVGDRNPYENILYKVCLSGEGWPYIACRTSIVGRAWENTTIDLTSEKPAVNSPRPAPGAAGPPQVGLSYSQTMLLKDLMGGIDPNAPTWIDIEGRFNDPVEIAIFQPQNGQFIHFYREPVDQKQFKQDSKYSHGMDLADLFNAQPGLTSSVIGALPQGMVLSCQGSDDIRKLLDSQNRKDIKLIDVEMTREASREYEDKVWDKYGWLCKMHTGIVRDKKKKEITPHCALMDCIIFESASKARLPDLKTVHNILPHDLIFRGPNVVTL
Assay [11] in a line: Confirmatory qHTS to identify inhibitors of SARS-CoV-2 cell entry (AID 1645844). Further: nearly all actives have a fitted effect of over 45% in size. Further: potency means the concentration at half of the fitted maximal effect. Put shortly:
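HEK293-ACE2 cells were pretreated 1 h with compound, then infected with MLV-based pseudoparticles bearing C-terminally truncated Wuhan-Hu-1 spike for 48 h at 37C; luciferase luminescence normalized to spike PP and bald PP wells.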

Assay [12] in a line: Cytotoxicity counterscreen for inhibitors of SARS-CoV-2 cell entry (AID 1645845). Further: nearly all actives have a fitted effect of over 50% in size. Further: potency means the concentration at half of the fitted maximal effect. Put shortly:
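HEK293-ACE2 cells (Expi293F stably expressing human ACE2) seeded overnight, then compound for 1 h plus 48 h at 37C. Viability as ATP content by luminescence; normalized to wells with cells and media-only wells.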
Background: The purpose of a counterscreen is to sort out artefacts and off-target activity.

Assay [13] concerns the target Cytochrome P450 3A4 (Homo sapiens) (UniProt P08684). In words: qHTS Assay for Inhibitors and Substrates of Cytochrome P450 3A4 (AID 884; active means well fitted curve in the direction sought with a large enough effect; an effect the other way counts as inactive or inconclusive; further: on the % scale 0 is the no-effect control and ±100 the full control effect; nearly all actives have a fitted effect of over 50% in size). Summed up:
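20 nM human CYP3A4 with 25 uM Luciferin-PPXE (at KM) in 200 mM KPO4, preincubated 10 min with compound; NADPH regeneration started a 60 min RT reaction. Luciferin detected by luminescence, normalized to 57 uM ketoconazole as full inhibition.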

Assay [14] can be described thus: Confirmation and Secondary Assay for Modulators of Hemoglobin Beta Chain Splicing at IVS2 654 locus (AID 910; active means well fitted curve in the direction sought with a large enough effect; an effect the other way counts as inactive or inconclusive;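 further: HeLa cells stably carrying EGFP split by mutant beta-globin IVS2-654 intron; % of control where 0% means no effect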). Summed up: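 HeLa cells stably expressing EGFP interrupted by β-globin IVS2-654 intron, seeded overnight in Opti-MEM/2% FCS, then treated 2 days at 37 °C. Restored splicing read as total peak GFP intensity per well by laser scanning cytometry (488 nm excitation, 500–520 nm emission); 500 nM antisense PNA as control.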

Assay [15] is described as follows: Confirmation and Secondary Assay for Modulators of Hemoglobin Beta Chain Splicing at IVS2 705 locus (AID 930; active means well fitted curve in the direction sought with a large enough effect; an effect the other way counts as inactive or inconclusive;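 further: HeLa cells stably expressing the EGFP-705 splicing reporter; GFP fluorescence per well restored by corrected splicing of the IVS2-705 intron in EGFP; % of control where 0% means no effect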). Put shortly:
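HeLa IVS2-705 EGFP reporter cells, 500/well, compound 2 d at 37C; correct splicing yields fluorescent EGFP. Control: 500 nM antisense PNA. Read-out: total peak GFP intensity.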

In assay [16] the target is Ubiquitin carboxyl-terminal hydrolase 1 (Homo sapiens) (UniProt O94782). In words: Inhibitors of USP1/UAF1: Pilot qHTS (AID 504865; active means well fitted curve in the direction sought with a large enough effect; an effect the other way counts as inactive or inconclusive; further: potency means the concentration at half of the fitted maximal effect; nearly all actives have a fitted effect of over 35% in size). Put shortly: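 Kinetic fluorescence assay: 1nM USP1/UAF1, 15 min compound preincubation, then 150nM Ub-Rho; 480/540 nm.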
Ubiquitin carboxyl-terminal hydrolase 1 (Homo sapiens), sequence (O94782 whole entry, looked up): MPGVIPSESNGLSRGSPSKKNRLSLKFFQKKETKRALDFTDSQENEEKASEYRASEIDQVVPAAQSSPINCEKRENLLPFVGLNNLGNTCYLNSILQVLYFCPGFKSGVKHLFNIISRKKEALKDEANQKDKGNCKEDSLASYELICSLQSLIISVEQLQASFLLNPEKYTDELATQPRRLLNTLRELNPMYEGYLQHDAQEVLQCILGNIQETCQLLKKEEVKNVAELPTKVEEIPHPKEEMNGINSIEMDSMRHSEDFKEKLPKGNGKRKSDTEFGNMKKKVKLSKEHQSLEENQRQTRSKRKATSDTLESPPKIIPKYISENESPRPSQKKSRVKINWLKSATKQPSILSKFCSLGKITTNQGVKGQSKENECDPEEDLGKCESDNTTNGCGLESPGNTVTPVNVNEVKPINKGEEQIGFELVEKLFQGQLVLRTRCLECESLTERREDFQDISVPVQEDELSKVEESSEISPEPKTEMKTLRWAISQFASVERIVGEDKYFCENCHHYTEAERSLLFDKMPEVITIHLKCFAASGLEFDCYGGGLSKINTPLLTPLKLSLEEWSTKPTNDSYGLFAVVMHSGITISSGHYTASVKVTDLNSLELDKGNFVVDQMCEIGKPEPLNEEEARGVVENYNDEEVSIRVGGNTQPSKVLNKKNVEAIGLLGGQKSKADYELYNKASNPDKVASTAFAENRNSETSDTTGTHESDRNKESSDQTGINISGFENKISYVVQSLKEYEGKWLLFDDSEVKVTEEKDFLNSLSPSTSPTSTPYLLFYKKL
The nature of assay [17]: S16 Schwann cell PMP22 intronic element beta-lactamase assay (AID 624044). Further: potency means the concentration at half of the fitted maximal effect; nearly all actives have a fitted effect of over 15% in size. Put shortly:
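Rat S16 Schwann cells with beta-Lac driven by a PMP22 intronic element, compound-treated 24 h at 37 °C. LiveBLAzer FRET B/G read: 460 nm normalized to potassium clavulanate vs DMSO; 535 nm FRET as viability; concentration-effect curves classified.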

A short description of assay [18]: Primary qHTS for inhibitors of SARS-S pseudo-typed particle cell entry (AID 1479145). Further: nearly all actives have a fitted effect of over 45% in size. Further: potency means the concentration at half of the fitted maximal effect. On activity change, negative = inhibition: on the % scale 0 is the no-effect control and ±100 the full control effect.
Assay [19] in a line: Primary qHTS for inhibitors of MERS-S pseudo-typed particle cell entry (AID 1479149). Further: on the % scale 0 is the no-effect control and ±100 the full control effect; nearly all actives have a fitted effect of over 60% in size.
The nature of assay [20]: Primary qHTS for Vero E6 cytotoxicity: counterscreen for inhibitors of SARS-S pseudo-typed particle cell entry (AID 1479150). As to conditions: outcome: dose series up to 57.1 µM unless noted.
A short description of assay [21]: Primary qHTS to identify inhibitors of SARS-CoV-2 cell entry (AID 1645846). Further: nearly all actives have a fitted effect of over 45% in size. As to conditions: activity change, negative = inhibition: at 57.1 µM (top of the series) unless noted. Put shortly:
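Data are normalized to wells receiving SARS-CoV-2-S pseudoparticles and those given bald particles. Entry signal was luciferase luminescence in stable hACE2 Expi293F cells, 48 hr post-infection, after 1 hr compound pretreatment.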

Assay [22] is described as follows: qHTS profiling of the MIPE4 collection as inhibitors of Plasmodium falciparum (3D7) proliferation (AID 743344; call rule not given here;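 further: scaled between DMSO vehicle wells and 0.29 µM artemisinin as full inhibition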). The settings on record: P. falciparum 3D7 in erythrocytes, SYBR Green DNA fluorescence, 72 h; at 28.5 µM (top of the series) unless noted. Put shortly: as §1
Assay [23] is described as follows: qHTS profiling of the MIPE4 collection as inhibitors of Plasmodium falciparum (DD2) proliferation (AID 743345; call rule not given here). As to conditions: P. falciparum Dd2 in erythrocytes, SYBR Green DNA, 72 h; at 28.5 µM (top of the series) unless noted. Summed up: as §1
Assay [24] can be described thus: Primary qHTS for Huh7 cytotoxicity: counterscreen for inhibitors of MERS-S pseudotyped particle cell entry (AID 1479147). As to conditions: outcome: dose series up to 57.1 µM unless noted.
A short description of assay [25]: Confirmatory qHTS for VERO E6 Cytotoxicity Assay: Counterscreen for SARS-CoV-2 CPE Assay (AID 1508605). Further: on the % scale 0 is the no-effect control and ±100 the full control effect; nearly all actives have a fitted effect of over 60% in size.
Assay [26] can be described thus: Confirmatory qHTS for activators (rescue) of SARS-CoV-2 Cytopathic Effect (CPE) (AID 1508606). Further: potency means the concentration at half of the fitted maximal effect; nearly all actives have a fitted effect of over 70% in size.

SMILES strings stand for the structures. “And” between values parts separate entries of the source, which are not always exact repeats. Identical values can stand only once. Records with an inconclusive call do not appear. The source made the active and inactive calls. Unless noted, the call rests on the fitted dose curve.

Cytochrome P450 3A4 (Homo sapiens), sequence (P08684 whole entry, looked up): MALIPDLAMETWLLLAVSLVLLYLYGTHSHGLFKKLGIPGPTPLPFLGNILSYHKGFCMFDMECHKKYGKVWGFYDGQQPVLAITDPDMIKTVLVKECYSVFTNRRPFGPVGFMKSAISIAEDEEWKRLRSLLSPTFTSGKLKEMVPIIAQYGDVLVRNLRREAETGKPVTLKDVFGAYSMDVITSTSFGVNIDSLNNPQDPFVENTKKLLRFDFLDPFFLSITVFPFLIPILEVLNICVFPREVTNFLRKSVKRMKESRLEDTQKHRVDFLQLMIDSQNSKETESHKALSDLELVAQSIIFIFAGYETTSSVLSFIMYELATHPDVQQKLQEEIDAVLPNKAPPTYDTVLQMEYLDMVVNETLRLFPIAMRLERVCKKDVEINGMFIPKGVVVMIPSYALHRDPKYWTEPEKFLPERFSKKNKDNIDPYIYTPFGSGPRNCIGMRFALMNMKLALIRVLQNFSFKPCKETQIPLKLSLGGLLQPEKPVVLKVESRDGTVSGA

For the compound `Clc1nccc2c1ccc1ccccc12`, the result in assay [1], in assay [2] and in [4] was inactive. In addition, the Potency entry in [3], in assay [5], in assay [6] and in [7] was “inactive” in each case.
With `CC=C1C2C=C(C)CC1(N)c1ccc(=O)[nH]c1C2` (stereo not drawn), in [8], the parasite growth, % of control (lower = inhibition) is 79.2%. The compound also registered a growth, % of control in assay [9] of 103%. The Potency result in assay [5], in [6], in assay [7] and in assay [10] was “inactive” in each case.
As for `c1ccc(CN2CCC3(CCCc4ccccc43)CC2)cc1`, the compound was classed as inactive in assay [1] and in assay [2]. For the same compound, the Potency result in assay [5], in [6], in assay [7] and in assay [10] was “inactive” in each case.
For `CCCCOc1c(C(=O)c2c(F)cc(C)cc2F)cnc2n[nH]cc12`, the Potency is 5.44 µM (active) in assay [5], 2.17 µM (active) in assay [6], 7.69 µM (active) in assay [7] and 1.52 µM (active) in [11]. The Potency entry in assay [12] is “inactive”.
For `O=C(O)CF`, the Potency entry in [13], in [14], in assay [5], in assay [6], in [7] and in assay [10] was “inactive” in each case. Moreover, in assay [15], the compound was classed as inactive.
Take `COc1cccc2c1C(=O)c1c(O)c3c(c(O)c1C2=O)C[C@@](O)(C(=O)CO)C[C@@H]3O[C@H]1C[C@H](N)[C@H](OC2CCCCO2)[C@H](C)O1` (stereo partly drawn): the Potency in assay [16] was 44.7 µM (active); in assay [17], 5.62 µM (active); in [6] it was 6.11 µM (active); in assay [7], 6.85 µM (active); in assay [18], 7.94 µM (active); in assay [12] it was 12.6 µM (active). Further, the Potency result in assay [5] and in assay [19] was “inactive” in each case. Also, the outcome in assay [20] was inactive. Moreover, the activity change, negative = inhibition in assay [21] is -97.2% and -91.8%.
Take `CCOC(=O)C1=C(C)NC2=C(C(=O)CC(C)(C)C2)C1c1ccc(-c2ccccc2)cc1` (stereo not drawn): the Potency entry in [5], in assay [6], in [7] and in [12] was “inactive” in each case.
Regarding `CC(C)n1nc(-c2ccc3oc(N)nc3c2)c2c(N)ncnc21`, the Potency in assay [5] is 0.0024 µM (active); in [6], 0.0019 µM (active); in assay [7] it was 0.0031 µM (active). Besides, the activity change, negative = inhibition in assay [21] is -61%.
`C=CCNc1ncnc2ccc(Br)cc12`: the compound was classed as inactive in assay [4]. Also, the Potency result in [5], in [6] and in [7] was “inactive” in each case.
On to `CC(=O)N[C@H]1[C@@H]([C@H](O)[C@H](O)CO)OC(C(=O)O)=C[C@@H]1N=C(N)N`, for which, in [22], the parasite growth, % of DMSO control was determined as 96.2%. Also, the parasite growth remaining, % of DMSO control (lower = more inhibition) in assay [23] worked out at 100%. Further, in assay [8], the parasite growth, % of control (lower = inhibition) worked out at 142%. This compound also came in with a growth, % of control in assay [9] of 100%. In addition, the Potency result in assay [5], in assay [6], in [7] and in assay [10] was “inactive” in each case.
As for `C[C@H](CCC(=O)O)[C@H]1CCC2C3CC[C@@H]4C[C@H](O)CC[C@]4(C)C3CC[C@@]21C` (stereo partly drawn), in assay [22], the parasite growth, % of DMSO control is 97.3%. The parasite growth, % of control (lower = inhibition) in [8] was 65%. Besides, the Potency result in [5], in assay [6], in [7] and in assay [10] was “inactive” throughout.
As for `CC(C)Cc1ccc([C@H](C)C(=O)O)cc1`, the compound was called inactive in assay [1] and in assay [2]. For the same compound, the Potency entry in assay [5], in [6], in [7] and in [10] was “inactive” throughout.
With `COC(=O)[C@H]1[C@H]2C[C@@H]3c4[nH]c5ccccc5c4CCN3C[C@H]2C[C@@H](OC(=O)c2cc(OC)c(OC)c(OC)c2)[C@@H]1OC`, the Potency result in assay [5], in [6], in assay [7], in assay [18], in [25] and in assay [11] was “inactive” throughout. Further, the Potency entry in [12] was “inactive”. Also, the outcome in assay [24] and in assay [20] was inactive. In assay [26], the Potency was 11.2 µM (active).
